This is a sample that favours compounds with a hit; in the whole collection about 19% have one here.
CHX counter – counter-screen hit for Shiga toxin inhibitors, cycloheximide; max response, %; cell reporter, cycloheximide protein synthesis inhibition counterscreen; 12% of 300,000 active; in the data active = max response mostly above about 13%, no sharp cut-off; inactive = mostly below about 14%; note: read at 38.3 µM for the half of the compounds with a filed dose; 0% is about no effect
Pf growth 96h – P. falciparum growth inhibition at 96 hour, primary screen for plastid delayed-death inhibitors; 6.9% of 320,000 active; AID 504834; Potency, µM (series often up to 28.7 µM), for inactives: top-dose activity change, negative = inhibition, actives largely listed as inhibitors; P. falciparum luciferase reporter growth, 96 h; note: potency is the fitted concentration of half-maximal effect; % is set by controls: 0 for no effect and ±100 for the full control effect
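Infected RBCs, 2% Hct / 0.05% parasitemia final; luciferase-reporter P. falciparum; cpd 96 h, 37 C, 5% CO2; luciferase detection reagent; luminescence.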
LASV entry inh – Lassa virus entry inhibition. Lassa virus pseudotype entry inhibition, cell reporter. Potency, µM (doses to about 37.9 µM), for inactives: at the highest dose activity change, negative = inhibition, hits mostly inhibitors. 1.2% of 300,000 active; calls by dose curve; tested in HEK293 cells; note: potency is the fitted concentration of half-maximal effect; % is set by controls: 0 for no effect and ±100 for the full control effect; nearly all actives have a fitted effect of over 50% in size
MARV entry inh – inhibitors of Marburg virus binding or cell entry. 1.8% of 300,000 active. Potency, µM (highest dose often 37.8 µM), inactives show top-dose activity change, negative = inhibition, usual class: inhibitors. AID 540276. Marburg virus pseudotyped entry inhibition, cell reporter; calls by dose curve; tested in HEK293 cells; note: potency is the fitted concentration of half-maximal effect; % is set by controls: 0 for no effect and ±100 for the full control effect
Shiga inhibitor – inhibitors of Shiga toxin in Vero cells; 9.2% of 290,000 active; Vero cells, Shiga toxin protein synthesis inhibition reporter; AID 2315; inhibition, % at 38.7 µM; in the data active = inhibition mostly above about 28%, no sharp cut-off; inactive = mostly below about 43%; note: 0% is about no effect
Pf growth 48h – P. falciparum growth inhibition at 48 hours (one generation). Potency, µM (doses to about 28.7 µM), without a hit: at the top dose activity change, negative = inhibition, usual class: inhibitors. 5.9% of 310,000 active. P. falciparum luciferase growth in erythrocytes, 48 h. AID 504832; note: potency is the fitted concentration of half-maximal effect; % is set by controls: 0 for no effect and ±100 for the full control effect
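Luciferase-expressing parasites in RBCs, 2% Hct / 0.1% parasitemia final; RPMI 1640 + 0.5% Albumax; 37 C, 5% CO2, one generation; luminescence read-out, lower signal = inhibition.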
Active calls of the source: *; ? = inconclusive; . = no result given; + = active, no number; [ ] = dose if it differs, or a comment. Unless noted, calls come from the whole dose curve; as a rule, active = well fitted inhibition curve with a large enough effect; inconclusive = small, poorly fitted or top-dose-only effect, or another doubt; inactive = no such curve, though single readings can be large or run the other way.

SMILES	CHX counter	Pf growth 96h	LASV entry inh	MARV entry inh	Shiga inhibitor	Pf growth 48h
Cn1c(Oc2ccc(Cl)cc2)c(C=O)c2ccccc21	-2	9.3µM*	-21%	-17%	-30	?
O=C(Nc1ccncc1)Nc1ccncc1	8	31%	11%	0%[46.1 µM]	-5	?
CN1c2ccccc2Oc2ccccc21	-5	54%	3%	3%	-10	44%
COc1ccc(CNC(=O)CSc2nn3c(=O)c(C(C)(C)C)nnc3s2)cc1OC	-1	?	13%[46.1 µM]	10%[46.1 µM]	-7	?
Cc1ccc(C(=O)N2CCN(c3ccc(NC(=O)COc4ccccc4C)cc3)CC2)cc1	9	?	?	?	-10	8.3µM*
CC(C)c1c(C(=O)N/N=C/c2ccc(OCc3ccccc3)cc2)nnn1-c1nonc1N	-2	?	.	.	21	?
COc1cc(OC)cc(C(=O)Nc2ccc(CN3CCCCC3)cc2)c1	-2	53%	11%	11%	11	?
C=CCNC(=S)Nc1ccccc1	-3	38%	13%	3%	-2	1%
COC(=O)c1ccccc1CSc1nsc(C)c1C#N	-3	16%	.	.	3	29%
O=C(CCN1C(=O)[C@H]2CC=CC[C@H]2C1=O)NCc1nc(-c2ccc(Cl)cc2)no1	5	?	.	.	7	?
Cc1cc(NC(=O)CSc2nc3c(sc4ccccc43)c(=O)n2CCc2ccccc2)n[nH]1	-1	?	-16%	-6%	4	.
O=S(=O)(c1ccc(Br)c2nsnc12)N1CCOCC1	-5	9.3µM*	-1%	?	-18	-17%
COc1ccc(OCC(=O)OCCNC(=O)c2cccnc2)cc1	-7	-16%	8%	17%	-12	11%
COc1cc(/C=C(\C#N)c2nc3ccccc3o2)ccc1O	24*	6%	-29%	19%[46.1 µM]	42	3%
COc1cc2c(cc1NC(=O)CSc1nc3ccccc3[nH]1)oc1ccccc12	2	?	?	21µM*	-7	?
Cc1ccc(-c2noc(CCC(=O)N3CCN(c4cccc(C(F)(F)F)c4)CC3)n2)cc1	-2	?	?	?	5	-30%
CCOc1cc(/C=N/NS(=O)(=O)c2ccc(OC)cc2)ccc1OCCN1CCOCC1	-2	5.2µM*	?	4%	2	0%
O=C1CCC(c2ccccc2)=NN1	6	?	5%	1%[46.1 µM]	25	31%
Cc1cc(NC(=O)CSc2ccc(-c3nc4cc(C)c(C)cc4[nH]3)cn2)no1	38*	34%	-2%	?	60*	3.3µM*
O=C1NC(=O)c2cc(NC(=O)C3COc4ccccc4O3)ccc21 (stereo unspecified)	19	33%	.	.	22	21%
Nn1cnc2scc(-c3cccs3)c2c1=O	-1	16%	-15%[46.1 µM]	-17%[46.1 µM]	-10	7%
Cc1ccc(-c2cn(-c3ccccc3F)c(=S)[nH]2)cc1	42*	25%	.	.	68*	?
O=C(CCCN1Cc2ccccc2C1)c1ccc(F)cc1	22	5.2µM*	25%	?	-5	20%
CC(C)C(=O)Nc1ccc(NC(=O)c2cc3ccccc3o2)cc1	19*	.	?	?	62*	51%
COc1ccc(-c2nc(N)nc(C(F)(F)F)c2-c2ccccc2OC)c(O)c1	-4	?	.	.	-7	?
SMILES	CHX counter	Pf growth 96h	LASV entry inh	MARV entry inh	Shiga inhibitor	Pf growth 48h
COc1ccccc1NS(=O)(=O)c1ccc(C(=O)OCC(=O)NCc2ccco2)cc1	-4	3%	2%	-3%	-13	-16%
CC(CC(=O)Nc1ccc(Cl)c(S(=O)(=O)N2CCOCC2)c1)c1ccccc1 (stereo unspecified)	.	?	-44%	?	.	12µM*
O=c1cc(-c2ccc(C3CCCCC3)cc2)[nH][nH]1	22*	13%	23%	3%[46.1 µM]	31	-29%
O=C(c1ccco1)N1CCN(c2nc3ccccc3n3nnnc23)CC1	24*	?	4%	17%	36*	-25%
CC(C)CCNC(=O)c1ccccc1NC(=O)C1=CSCCO1	-1	1%	.	.	27	3%
O=C(N/N=C/c1cccs1)c1ccc(-n2cccc2)cc1	22*	?	13%[46.1 µM]	8%[46.1 µM]	19	?
C/C(CC(=O)Nc1ccccn1)=N\NC(=O)c1ccncc1	-5	17%	.	.	-3	?
CCCCN=c1scc(-c2ccc3c(c2)NC(=O)CO3)n1N=C1CCCC1	-2	9.3µM*	?	?	-13	.
CCOC(=O)C1CCCN(C(=O)c2cc(S(=O)(=O)N3CCCCC3)ccc2C)C1 (stereo unspecified)	-1	?	1%	-8%[46.1 µM]	10	8.3µM*
O=C1C(C=NCCN2CCOCC2)=C(O)c2ccccc21	47*	?	3%	?	84*	14%
O=C(Nc1ccc(F)cc1Cl)c1ccc2c(=O)n3c(nc2c1)CCCCC3	13	3.7µM*	9%	-3%[46.1 µM]	17	10%
Cc1cccc(NC(=O)CNC(=O)c2sc3ccccc3c2Cl)n1	.	58%	19%	-18%[46.1 µM]	.	32%
CCN(CC)S(=O)(=O)c1cccc(NC(=O)CN2C(=O)c3ccc([N+](=O)[O-])cc3C2=O)c1	1	52%	-17%	5%	-17	11%
Cc1ccc(-c2nnc(SCC(C)C)n2C)cc1	34*	49%	?	12%	138*	43%
Cc1ccc2oc(C(=O)N3CCCCCC3)c(C)c2c1	71*	13µM*	.	.	110*	-20%
Cc1nc2ccccc2n1CCc1nc2c3ccccc3nc(SCC(=O)NCc3ccco3)n2n1	8	-28%	?	10µM*	2	?
CC(=O)c1sc(NC(=O)c2ccccc2C)nc1C	47*	161%	-5%[46.1 µM]	18%[46.1 µM]	51	122%
CCc1ccc(/C=C2\SC(=S)N(CCC(=O)Nc3cc(C)on3)C2=O)cc1	6	47%	-2%	-5%[46.1 µM]	20	16%
Cc1nc(NC(=O)C2CCCC2)sc1Cc1ccc2c(c1)OCO2	22*	?	4%	21%	52	?
COc1ccccc1NC(=O)CS(=O)(=O)c1cccc2nsnc12	-7	215%	4%	-1%	-8	-23%
CC(=O)c1ccc(NC(=O)C(C)Sc2nnc(C3CC3)n2C2CC2)cc1 (stereo unspecified)	.	?	21%	?	.	?
Cc1ccc2nc(N(CCCN(C)C)C(=O)c3ccc(S(=O)(=O)N4CCc5ccccc5C4)cc3)sc2c1	-7	?	?	?	-15	?
CCn1c(C)nc2cc(-c3nnc(-c4c(-c5ccccc5)noc4C)o3)ccc21	-7	-3%	-10%	-49%	-13	9.3µM*
Cc1ccccc1N(CC(=O)N/N=C/c1ccc(N(C)C)cc1)C(=O)c1ccccc1	34*	.	?	?	31	7%

High-throughput results deposited in PubChem BioAssay by National Center for Advancing Translational Sciences (NCATS).
